Compounds with a hit are over-represented: about 6.5% of the library has one in this group of screens.
DPM-DC inhibit – S. pneumoniae DPM-DC inhibition | purified DPM-DC, PK/LDH coupled NADH fluorescence | calls only at 10 µM | 65,000 compounds, 0.49% hits | AID 556;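 active means the 320 compounds with the highest percent inhibition in the single-dose primary screen, excluding strongly autofluorescent ones, cut at about 32% in these data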;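 further: kinetic rate of NADH fluorescence loss reporting ADP formed by the decarboxylase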
PMK inhibit – inhibitors of Streptococcus pneumoniae phosphomevalonate kinase | 65,000 compounds, 0.49% hits | purified PMK, PK/LDH-coupled NADH absorbance 340 nm | inhibition, % at 10 µM;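 active means top-ranked compounds by inhibition in the single 10 µM screen, taking a fixed number of the strongest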;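 further: 0% = full reaction with DMSO carrier and 100% = background rate without enzyme reaction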
A340 absorber – absorbance at 340 nm; compound absorbance at 340 nm, fold over control; fold change at 10 µM; 65,000 tested, under 10 active;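 active means at 10 µM dose, initial 340 nm absorbance at least 2 fold that of control wells; inactive means change under 2 fold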;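 further: initial absorbance extrapolated from kinetic A340 decline of NADH oxidation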
NADH coupling – blocks coupling enzymes of NAD/NADH assays. IC50, µM (top dose mostly 10 µM), without a hit: at the top dose inhibition. AID 774. 65,000 compounds, 0.02% hits. coupled PK/LDH NADH assays, four targets;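 active means single-dose screening hits from any of four coupled enzyme assays that gave an IC50 when retested across doses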;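 further: the DPM-DC format reads NADH fluorescence rather than 340 nm absorbance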
Fluor 339 460 – intrinsic fluorescence of library compounds, ex339/em460 – biochemical, MLSMR library, data from DPM-DC assay, artefact control, profiling panel; compound autofluorescence, ex339/em460 nm, NADH buffer; stronger effect = higher value; 1 = no-compound wells, NADH background; fluorescence fold increase at 10 µM; 65,000 compounds, 5.5% hits;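 active means at 10 µM, mean starting fluorescence two-fold or more over control wells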;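 further: signal is the first read of a kinetic run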
Spn MK inh – blocks S. pneumoniae mevalonate kinase | purified MK, PK/LDH-coupled NADH absorbance 340 nm | inhibition, % at 10 µM | 65,000 compounds, 0.48% hits;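 active means ranked among the strongest by inhibition in the single 10 µM screen, a fixed top-ranked set picked for dose follow-up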
Starred values were filed as active, the others as inactive; i = inactive; nt = not tested or not shown; + = active, no number.

SMILES	DPM-DC inhibit	PMK inhibit	A340 absorber	NADH coupling	Fluor 339 460	Spn MK inh
CN(c1ccc(F)cc1)S(=O)(=O)c1ccc2[nH]cc(C(=O)O)c(=O)c2c1	i	9	1	3%	1.3	0
COc1ccc(OC)c(N2C(=O)CC(C(C)c3ccccc3)C2=O)c1 (stereo unspecified)	i	8	1	3%	1.1	0
O=c1c2cccc3c2c(nn1CN1CCOCC1)-c1ccccc1-3	i	7	1.1	12%	2.4*	14
COCCCNC(=O)CN(C1CCCCC1)S(=O)(=O)c1ccc(C)cc1	i	30*	1	11%	1.1	2
CCOc1ccc2nc(SCC(=O)N3CCCCCC3)c(C#N)cc2c1	i	9	0.97	4%	1.2	6
CCC(O)CNc1nc(SC)nc2sc3c(c12)CCN(C)C3 (stereo unspecified)	nt	0	1	5%	2.2*	10
COc1ccc2nc(C)c(C(=O)OCCN(C)C)cc2c1	i	2	1	7%	2.1*	0
COc1cc(-c2nnc(CSc3nnc4nc(C)cc(C)n34)o2)cc(OC)c1OC	i	16	1	7%	1.4	4
CCCCc1cc(=O)oc2c(CN3CCCC3)c(O)c(Cl)cc12	nt	7	1	3%	3*	1
CCc1ccccc1OCCCCN1CCCC1	i	3	1	8%	1	71*
Cc1occc1C(=O)Nc1sc2c(c1C(N)=O)CCCCC2	i	2	1.1	2%	1.2	1
C=CCn1c2ccccc2c2nnc(SCCCn3c(=O)[nH]c4ccccc43)nc21	i	7	1.1	5%	1	8
CCCn1c(-c2ccc(OC)cc2)nc2nc3ccccc3nc21	nt	17	1.2	12%	2.1*	6
CN1CCN(CCNC(=O)c2cc3c(=O)n(C)c4ccccc4c3n2C)CC1	+	14	1.1	18%	1.8	3
COCc1nc(-c2ccc(-c3ccc(OC)cc3)nc2OC)no1	nt	2	1.1	2%	2.1*	2
CN(C)/C=C1/Sc2ccccc2C1=O	i	0	1.1	2%	1.1	5
O=C(Cn1nc(C(F)(F)F)c2c1CCCC2)NCc1ccco1	i	10	1	8%	1.1	13
CCOC(=O)CC(=O)CSc1nnc2c(n1)[nH]c1ccccc12	i	34*	1.2	11%	1	0
NC(=O)C1(N2CCCCC2)CCN(C(=O)CSc2nc3ccccc3s2)CC1	i	0	1	3%	1.1	9
O=C(NCCO)c1nc(NCCO)c2ccccc2n1	i	11	1.1	7%	1.1	5
CCN(CC)S(=O)(=O)c1cccc(C(=O)Nc2nc3cc4c(cc3s2)OCCO4)c1	nt	3	1.1	2%	2.1*	0
CSCC[C@H](NC(=O)NCc1ccc(F)cc1)C(=O)O	i	9	1.1	3%	1.2	0
CCCCOc1ccccc1C1C(C(=O)OC)=CN(CC)C=C1C(=O)OC	nt	3	1.1	7%	2.2*	10
CC(C)(O)P(C)(=O)c1ccccc1 (stereo unspecified)	+	14	0.99	23%	0.5	7
O=C(C1CCCN(S(=O)(=O)Cc2ccccc2)C1)N1CCc2ccccc21 (stereo unspecified)	i	0	1.1	2%	1.1	6
SMILES	DPM-DC inhibit	PMK inhibit	A340 absorber	NADH coupling	Fluor 339 460	Spn MK inh
N#Cc1nc(-c2ccccc2F)oc1N1CCCC1	nt	9	1.1	6%	3.6*	3
COc1ccc(CCNC(=O)c2cc3c(=O)n4cccc(C)c4nc3n(Cc3ccncc3)c2=N)cc1	i	10	1	4%	1.6	3
Cc1oc2cc(O)ccc2c(=O)c1-c1cnn(-c2ccccc2)c1	nt	8	1	5%	2.5*	7
CCOc1ccc(C2C=C(c3ccc(C)cc3)Nc3nnnn32)cc1 (stereo unspecified)	i	5	1	6%	1.2	14
CN(C(=O)c1ccncc1)c1nnc(-c2ccncc2)s1	nt	9	0.98	8%	3.6*	7
CCn1nc(NC(=O)c2ccncc2)c2cc3ccccc3nc21	i	0	1	3%	1.2	8
COc1cccc(-c2nc(CS(=O)(=O)CC(=O)NCCCN3CCc4ccccc4C3)c(C)o2)c1	i	6	1	3%	1.1	4
Fc1ccc2[nH]c3c(N4CCN(C5CCCCC5)CC4)ncnc3c2c1	nt	2	1.1	3%	2.3*	3
Cc1noc2nc(-c3cccs3)cc(-c3nnc4n3CCCCC4)c12	nt	11	1.2	6%	2.1*	0
c1ccc(NCc2nc(-c3ccccc3)no2)cc1	i	0	1	0%	1.1	1
CCOc1ccc2[nH]c(=O)c(=O)[nH]c2c1	i	4	1.1	12%	2.2*	16
CCCN1C(=O)c2cc(C(=O)NCc3ccc(OC)cc3)ccc2C1O (stereo unspecified)	i	0	1.1	3%	1.1	10
O=C(CSc1ccc2nnc(-c3ccccc3)n2n1)NCC1CCCO1 (stereo unspecified)	i	13	0.99	10%	2.2*	5
CC1=C(C(=O)Nc2cccc(C)n2)C(c2ccc3c(c2)OCO3)C2=C(CC(c3ccco3)CC2=O)N1 (stereo unspecified)	i	3	1.1	7%	2.3*	1
Cc1cc(NC(=O)c2ccc3c(c2)C(=O)N(C2CCCCC2)C3=O)no1	i	0	1	4%	1.1	1
CCOC(=O)c1c(C2COc3ccccc3O2)csc1NC(=O)c1ccco1 (stereo unspecified)	i	4	1.1	11%	3.2*	28
CCOC(=O)c1c(NC(=O)c2cccs2)sc2c1CCC2	nt	0	1.1	1%	2.3*	2
CCN1CCN(CCCNC(=O)c2cc3cc4ccc(OC)cc4nc3o2)CC1	nt	12	1.1	7%	5.2*	2
CNC(=O)Cn1ncc2c(C)n(Cc3ccc(C)cc3)c(C)c2c1=O	i	34*	1	11%	1.1	0
Cc1ccc2[nH]c3c(c2c1)CN(C(=O)CN1CCN(c2ccccc2F)CC1)CC3	i	0	1	2%	1.1	5
O=c1c2cc(N3CCOCC3)ccc2[nH]c(=S)n1Cc1ccccn1	+	14	1.1	17%	3.5*	4
C=CCn1c2ccccc2c2nnc(SCc3ccc4nonc4c3)nc21	i	0	1.1	3%	1.1	3
CC(CN1CCN(C)CC1)OC(=O)c1ccc(Cl)cc1 (stereo unspecified)	i	28*	1	10%	0.97	2
CC(C)CC(=O)Nc1ccc2oc(-c3cccnc3)nc2c1	nt	0	1.1	4%	2.2*	8
COC(=O)c1c(N)n(-c2cc(OC)cc(OC)c2)c2nc3ccccc3nc12	nt	9	1	3%	3.4*	2
